Experimental data taken from PubChem BioAssay (EPA / NIEHS).
Several values for one entry are separate records, joined by “and”; a condition that tells them apart may be missing. Equal values may be shown once. Activity calls are given as the source filed them. Rule for the calls: active = hit-call score of the fitted dose curve at least 0.9, where 1 is the maximum; inactive = score below 0.9.

The molecules below were run on Matrix Metallopeptidase 1 (MMP1), MMP1 (gene 4312) (assay: BSK_MyoF_MMP1: BioMAP Diversity Plus: MyoF Assay for Matrix Metallopeptidase 1 (MMP1) Biomarker Activity (AID 2284268)). Conditions: primary human lung fibroblasts.
Method: BSK_MyoF is a cell-based, multiplexed-readout assay that uses lung fibroblasts, […], with measurements taken at 24 hours after chemical dosing in a microplate: 96-well plate.BSK_MyoF_MMP1 is an assay component measured in the BSK_MyoF assay. It measures […] antibody related to regulation of gene expression using ELISA technology.Data from the assay component BSK_MyoF_MMP1 was analyzed at the endpoint, BSK_MyoF_MMP1, in the positive analysis fitting direction relative to DMSO as the negative control and baseline of activity. Using a type of binding reporter, gain or loss-of-signal activity can be used to understand protein changes. To generalize the intended target to other relatable targets, this assay endpoint is annotated to the 'protease' intended target family, where the subfamily is 'matrix metalloproteinase'.
The levels of cell surface (or secreted, indicated by the prefix "s") biomarker endpoints were measured by ELISA. Overt cytotoxicity to cells in confluent adherent cultures (all systems other than the BT system) was assessed by measuring total protein levels using sulforhodamine B (SRB) staining in parallel cultures at the time of biomarker measurements, indicated as SRB endpoints. For proliferation assays for adherent cell types, individual cell types are cultured at sub-confluence and relative cell numbers quantified by SRB staining at time points optimized for each system (48 h: 3C and CASM3C systems; 72 h: BT and HDF3CGF systems; 96 h: SAg system). SRB was performed by staining cells with 0.1% SRB after fixation with 10% TCA and reading wells at 560 nm.Viability and proliferation of PBMC (T cells) was quantified by Alamar Blue reduction for the SAg and BT systems. For PBMC viability (referred to as PBMC Cytotoxicity within the assay endpoint names), cells were plated (75,000/well in a 96-well plate) and then chemical samples added for 1 h before addition of activators, SEB and TSST-1 (20 ng/mL final concentration each). Cells were incubated for 90 h. Then, Alamar Blue (20 uL/well) (Invitrogen, Cat DAL1100) was added for 6 h, and the plates were read with a fluorescence microplate reader at 546/580 nm (excitation/emission). For PBMC proliferation, cells were plated and activated as above but incubated for only 16 h prior to addition of Alamar Blue. Plates were read after 6 h.
For `S=P(N1CC1)(N1CC1)N1CC1`, the outcome was “inactive”.
With `FC(F)C(F)(F)COCC1CO1` (stereo not drawn) the outcome was “inactive”.
For `Cc1cccc(O)c1C`, the outcome was “inactive”.
For `FC(F)=C(F)C(F)(F)C(F)(F)C(F)(F)C(F)(F)C(F)(F)C(F)(F)F`, the outcome was “inactive”.
For `FC(F)(F)C(F)(F)C(F)(F)C(F)(F)C(F)(F)C(F)(F)I`, the AC50 was 14 µM (active) and 21.6 µM (active).
With `OC(O)(C(F)C(O)(O)C(F)(F)F)C(F)(F)F` the outcome was “inactive”.
For `O=C(Cl)C(F)(F)C(F)(F)C(F)(F)C(=O)Cl`, the outcome was “inactive”.
`C[Si](C)(C)C(F)(F)C(F)(F)C(F)(F)F` was tested, and the outcome was “inactive”.
With `OCc1c[nH]c2ccccc12` the AC50 was 16.8 µM (active).
In the case of `OCCC(F)(F)C(F)(F)C(F)(F)C(F)(F)F`, the outcome is reported as “inactive”.
For `NCC(F)(F)C(F)(F)C(F)(F)C(F)(F)F`, the outcome was “inactive”.
For `FC(F)(F)COC(OCC(F)(F)F)OCC(F)(F)F`, the outcome was “inactive”.
`O=S(=O)(O)CCC(F)(F)C(F)(F)C(F)(F)C(F)(F)C(F)(F)C(F)(F)F` was tested, and the outcome was “inactive”.
